According to PubChem BioAssay (NCI):
The panel holds about 83,000 compounds, 20% with a hit somewhere; the sample as a whole holds those more often.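 Assay: single dose, 48 h. Readout: percent growth (0 = no net growth; negative = cell death). Active: <10.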 Values without a mark were called inactive. Calls of active or inactive are those of the source.

Tests used:
Assay in all cases: NCI-60 one-dose screen, 48 h (100 = growth as untreated, 0 = no growth, -100 = all killed)
Conditions in all cases: 10 µM unless noted
RPMI-8226 leukemia = system: RPMI-8226 leukemia
OVCAR-5 ovarian = system: OVCAR-5 ovarian
OVCAR-4 ovarian = system: OVCAR-4 ovarian
SK-OV-3 ovarian = system: SK-OV-3 ovarian
IGROV1 ovarian = system: IGROV1 ovarian
OVCAR-3 ovarian = system: OVCAR-3 ovarian
HS 578T breast = system: HS 578T breast
NCI/ADR-RES ovarian = system: NCI/ADR-RES ovarian
T-47D breast = system: T-47D breast
OVCAR-8 ovarian = system: OVCAR-8 ovarian

| SMILES | growth (RPMI-8226 leukemia) | growth (OVCAR-5 ovarian) | growth (OVCAR-4 ovarian) | growth (SK-OV-3 ovarian) | growth (IGROV1 ovarian) | growth (OVCAR-3 ovarian) | growth (HS 578T breast) | growth (NCI/ADR-RES ovarian) | growth (T-47D breast) | growth (OVCAR-8 ovarian) |
| --- | --- | --- | --- | --- | --- | --- | --- | --- | --- | --- |
| COc1ccc2c(c1)C(=O)c1c-2c(=O)n(CCCCCCC(=O)NO)c2ccccc12 | -2.83% (active) | -4.52% (active) | 4.23% (active) | -3.32% (active) | -34.9% (active) | -19.6% (active) | -2.26% (active) | -14.1% (active) | -11.8% (active) |  |
| O=C(Cc1ccccn1)C(F)(F)C(F)(F)C(F)(F)F | 100% | 113% | 109% | 109% | 123% | 112% | 102% | 104% | 102% |  |
| COc1cc(/C=C/C(=O)Nc2ccc3c(c2)/C(=C\c2cccn2C)C(=O)N3)cc(OC)c1OC | -17.8% (active) | 99.5% | 50.3% | 81.5% | 60.4% | 41.7% | 4.35% (active) | 84.2% | 15% |  |
| Nc1c2ccccc2nc2ccccc12 (tested in a mixture with another compound) | 7.88% (active) | 15.6% | 19% | 32.6% | 22.9% | 32.6% | 42.9% | 19.4% | 28.9% |  |
| COc1ccc2nccc(/C=C/c3ccnc4ccc(OC)cc34)c2c1 | -5.34% (active) | 117% | 104% | 115% | 102% |  |  | 101% | 98.4% |  |
| CCOC(=O)C1=C(COCCN)NC(C)=C(C(=O)OC)C1c1ccccc1Cl (configuration not stated) | 45.9% | 74.7% | 78.9% | 94.2% | 73.6% | 68.5% | 80.3% | 80% | 51.7% |  |
| Cc1c(C(N)=O)sc2nc(SCC(=O)Nc3ccc(Cl)cc3)n(-c3ccccc3)c(=O)c12 | 112% | 93.9% | 101% | 105% | 20.6% |  | 348% | 97.2% | 91.1% |  |
| O=C1CCCN1C1CCN(Cc2cc3ccccc3[nH]c2=O)c2ccccc21 (configuration not stated) | 3.19% (active) | 91.3% | 82.6% | 93.8% | 90% | 98.8% | 98% | 97.4% | 60.1% |  |
| O=C(Cn1ccnc1)NC(c1ccccc1)c1ccccc1 | 108% | 83.5% | 105% | 114% | 106% | 116% | 102% | 102% | 101% |  |
| CCN(CC)c1ccc(CN(CC(=O)c2ccc(Cl)c(Cl)c2)Cc2ccccc2)cc1 | 101% | 104% | 105% | 90% | 107% | 99.2% | 103% | 105% | 85.5% |  |
| COc1cc2c(c(OC)c1OC)-c1ccc(NN(C(=O)c3ccccc3)C(=O)c3ccccc3)c(=O)cc1[C@@H](NC(C)=O)CC2 (tested in a mixture with another compound) | 66.6% | 68% | 63.4% | 20.8% | 12.3% | 2.09% (active) | -6.83% (active) | 74% | 41.7% |  |
| CC[C@H](C)C(=O)O[C@H]1C[C@@H](C)C=C2C=C[C@H](C)[C@H](CC[C@@H]3C[C@@H](O)CC(=O)O3)[C@H]21 | 71.8% | 87.2% | 111% | 83.7% | 55.9% | 102% | 94% | 32.1% | 96.7% |  |
| COc1ccc(/C=N/NC(=O)c2ccc(S(C)(=O)=O)cc2)cc1OC | 97.1% | 111% | 96.2% | 102% | 109% |  | 102% | 108% | 96.6% |  |
| COc1cc(/C=C/c2nnc(-c3cc(-c4ccccc4)n[nH]3)o2)cc(OC)c1OC | 83% | 101% | 100% | 88.7% | 110% | 107% | 99.7% | 86.7% | 73.2% |  |
| CN(C)c1ccc2c(c1)/C(=N/O)c1ccccc1-2 | 107% | 96.2% | 82.6% | 90.1% |  | 93.4% | 36.4% | 41.9% | 85.5% |  |
| N#CCCCCCn1c2ccccc2c2c3c(c4c5ccccc5[nH]c4c21)C(=O)N(O)C3=O | -18.3% (active) | -18.3% (active) | 19.5% | 41.3% | -1.36% (active) | -13.4% (active) | 19.8% | 67.9% | 14.2% |  |
| Cc1cccc(Cl)c1NC(=O)c1ccc2nc(NC(=O)NC3CC(C)(C)NC(C)(C)C3)sc2c1 | 87.1% | 78% | 95.3% | 76.3% | 65.2% | 99.7% | 30.8% | 118% | 54% |  |
| COC(=O)CCC1=C(C)/C(=C/c2[nH]c(-c3ccc[nH]3)cc2OC)N=C1C | -57% (active) | 35% | 23.4% | 40% | 25.9% | -56.9% (active) | 1.28% (active) | 14.8% | -36% (active) |  |
| CNc1ccc(CSc2ccc(Cl)cc2)cc1 | 35.8% |  | 85.6% |  | 81.9% | 109% | 123% | 97% | 80.3% | 103% |
| CCCCCCC/C(=N\N=C(N)N)c1ccc(O)cc1 | 11% |  |  | 46.8% | 33.6% | 35.8% | 57.3% | 69.9% | -31.6% (active) | 60.4% |
| Cc1cc(C)c(OC(=O)CSc2nc3ccccc3c(=O)n2CCc2ccccc2)cc1C |  | 110% | 101% | 95.7% | 89.4% | 99% | 94.5% | 89.3% | 90.5% | 95.3% |
| CC(c1ccccn1)C(C)(O)C(C)c1ccccn1 (configuration not stated) |  | 98% | 112% | 114% | 112% | 106% | 104% | 107% | 118% | 101% |
| OC(c1cc(C(F)(F)F)nc2c(C(F)(F)F)cccc12)C1CCCCN1 (configuration not stated) | 80% |  | 56.7% | 78.7% | 44.7% | 73.7% | 62.4% | 50.5% | 75.2% |  |
| Cn1cnc([N+](=O)[O-])c1S(=O)(=O)Oc1ccc(Cl)cc1 |  | 102% | 102% | 104% | 69.8% | -60.3% (active) |  | 95.8% | -31.1% (active) | 76.6% |
| N#CCNc1ccccc1N |  | 109% | 97.2% | 84.5% | 89.3% | 101% | 91.8% | 95.5% | 59.9% | 93.1% |
| Cc1c(C)c(N2C(=O)C=CC2=O)c(C)c(C)c1N1C(=O)C=CC1=O |  | 91% | 104% | 114% | 83.6% | 45.1% |  | 96.4% | 113% | 96.1% |
| CC(C)c1nc(N(C)S(C)(=O)=O)nc(-c2ccc(F)cc2)c1/C=C/[C@@H](O)C[C@@H](O)CC(=O)O | 113% | 108% |  | 104% |  | 99.4% | 110% | 104% | 99.4% |  |
| Oc1ccc(-c2nn(-c3ccccc3)cc2-c2nc3ccccc3s2)cc1 |  | 108% | 86.2% | 99% | 80.9% | 85.3% | 92.4% | 81.1% | 53% | 93.5% |
| COc1cccc(/C=C2\COc3ccc(O)c(O)c3C2=O)c1OC |  | 2.35% (active) | 35.3% | 54.8% | -39.9% (active) | -18.1% (active) | 17.3% |  | 4.89% (active) | 18.3% |
| CCCCCCCC/C=C/CCCCCCCC1=NC(C)(C)CN1CC(C)O (configuration not stated) |  | 83.8% | 61.7% | 88.5% | -15.1% (active) | 31% | 3.01% (active) | 73.4% | 28.6% | 38.8% |
